Experimental data taken from PubChem BioAssay (NCATS).
Inconclusive results are not listed. A number with no mark means an inactive call. Active and inactive are the calls of the source. Calls come from the whole dose curve; as a rule, active = well fitted cell-killing curve with a large enough effect; inconclusive = small, poorly fitted or top-dose-only effect, or effect the other way; inactive = no such curve, though single readings can be large or run the other way.

Assay: Quantitative High-Throughput drug screen in 47 multiple myeloma cell lines against the NCATS MIPE library collection: MM1S_ATCC cell viability assay (AID 1918980); note: nearly all actives have a fitted effect of over 45% in size
Details: MM1S myeloma viability, CellTiter-Glo ATP luminescence, 48 h; series mostly up to 45.8 µM; viability (% of control): at the top concentration
Text: PI: Beverly A. Mock Ph.D.
Laboratory of Cancer Biology and Genetics,
Center for Cancer Research, National Cancer Institute,
National Institute of Health, Bethesda, Maryland
Drug resistance and disease progression are common in multiple myeloma (MM) patients, underscoring the need for new therapeutic combinations. […] We hypothesized that effective combinations would reduce MYC expression and enhance p16 activity. […] These preclinical data identify potentially useful drug combinations for evaluation in drug-resistant MM and reveal potential mechanisms of combined drug sensitivity.
Described herein is the primary MIPE qHTS used to cherrypick compounds. Validated compounds were then further tested for potential synergistic activiy.
[1] Peat TJ, Gaikwad SM, Dubois W, Gyabaah-Kessie N, Zhang S, Gorjifard S, Phyo Z, Andres M, Hughitt VK, Simpson RM, Miller MA, Girvin AT, Taylor A, Williams D, D'Antonio N, Zhang Y, Rajagopalan A, Flietner E, Wilson K, Zhang X, Shinn P, Klumpp-Thomas C, McKnight C, Itkin Z, Chen L, Kazandijian D, Zhang J, Michalowski AM, Simmons JK, Keats J, Thomas CJ, Mock BA. Drug combinations identified by high-throughput screening promote cell cycle transition and upregulate Smad pathways in myeloma. Cancer Lett. 2023 Aug 1;568:216284. doi: 10.1016/j.canlet.2023.216284. Epub 2023 Jun 24. PMID: 37356470; PMCID: PMC10408729.
SEQUENCE No. (e.g., 1, 2, 3, etc.); […] (e.g., Cells, Incubation, Reagent, etc.); VALUE and DESCRIPTION.
1; Cells; 5 uL; white, solid bottom 1536-well Greiner assay plate.
2; Compounds; 23 nL; Kalypsis pin tool (Wako USA) equipped with a 1536-well pin head to transfer to the assay plates.
3; Incubation; 48 hours; 37C incubation.
4; Reagent;5uL; CellTiter Glo (Promega).
5; Detector; 425V; Luminescence; Viewlux PerkinElmer.
NOTES (numbers refer to Sequence numbers above)
1. The cell-based screening methods employed in this study were like those previously published. Briefly, the corresponding myeloma cell lines were screened in 1,536-well plates with 500 cells, 5-uL per well for inhibition of cell viability (assessed by measuring ATP levels with CellTiterGlo).
2. NCATS MIPE 4.0 library of approved and investigational drugs were added using the Kalypsis pin tool. Wells treated with DMSO only for 100% viability and media only for 0% viability were used as controls.
3. The assay plates were covered and incubated for 48 hours in a 37C, 5% CO2 incubator with controlled humidity.
4. After 48 hours, CellTilter-GloTM luminescent substrate mix (Promega) reagent was added to the assay plate and plates we incubated for 5 min at room temperature.
5. Signal was measured as median relative luminescence units on a ViewLux (PerkinElmer) multiplate reader.
[1] Heske CM, Davis MI, Baumgart JT, Wilson K, Gormally MV, Chen L, Zhang X, Ceribelli M, Duveau DY, Guha R, Ferrer M, Arnaldez FI, Ji J, Tran HL, Zhang Y, Mendoza A, Helman LJ, Thomas CJ. Matrix Screen Identifies Synergistic Combination of PARP Inhibitors and Nicotinamide Phosphoribosyltransferase (NAMPT) Inhibitors in Ewing Sarcoma. Clin Cancer Res. 2017 Dec 1;23(23):7301-7311. doi: 10.1158/1078-0432.CCR-17-1121. Epub 2017 Sep 12. PMID: 28899971; PMCID: PMC6636827.
Potency is the fitted concentration of half-maximal effect.

SMILES | Potency | viability (% of control) [%]
CC[C@@H]1C=C(C)C[C@H](C)C[C@H](OC)[C@H]2O[C@@](O)(C(=O)C(=O)N3CCCC[C@@H]3C(=O)O[C@H](C(C)=C[C@@H]3CC[C@H](Cl)[C@H](OC)C3)[C@H](C)[C@@H](O)CC1=O)[C@H](C)C[C@H]2OC | 14.8 µM (active) | –
C[N+](C)(C)CC(=O)O | – | 129
CC[C@@]1(O)C[C@H](O[C@H]2C[C@H](N(C)C)[C@H](O[C@H]3C[C@H](O)[C@H](O[C@H]4CCC(=O)[C@H](C)O4)[C@H](C)O3)[C@H](C)O2)c2c(cc3c(c2O)C(=O)c2c(O)cccc2C3=O)[C@@H]1C(=O)OC | 0.187 µM (active) | –
N[C@@]1(C(=O)O)CS(=O)(=O)[C@H]2[C@H](C(=O)O)[C@H]21 | 3.72 µM (active) | –
Oc1ccc(C2=Cc3ccc(O)cc3OC2)cc1 | 3.32 µM (active) | –
Cc1c(NC(=O)c2ccc(C(C)(C)C)cc2)cccc1-c1cn(C)c(=O)c(Nc2ccc(C(=O)N3CCOCC3)cc2)n1 | 20.9 µM (active) | –
Clc1ccc(-c2nc3sccn3c2C=NOCc2ccc(Cl)c(Cl)c2)cc1 | – | 150
CNC1CCC(N(Cc2cccc(-c3ccncc3)c2)C(=O)c2sc3c(F)ccc(F)c3c2Cl)CC1 (stereo not given) | 14.8 µM (active) | –
N[C@H](CSC(c1ccccc1)(c1ccccc1)c1ccccc1)C(=O)O | 13.2 µM (active) | –
COc1ccc(C2Sc3ccccc3N(CCN(C)C)C(=O)C2OC(C)=O)cc1 (stereo not given) | 18.7 µM (active) | –
O=C(N[C@@H](c1ccccc1)[C@@H]1CCCCN1)c1cccc(C(F)(F)F)c1Cl | 20.9 µM (active) | –
CC1(C)Cc2c(sc(NC(=S)NC(=O)c3ccccc3)c2C(=O)O)CO1 | 18.7 µM (active) | –
CC[C@]1(O)C[C@@H]2CN(CCc3c([nH]c4ccccc34)[C@@](C(=O)OC)(c3cc4c(cc3OC)N(C=O)[C@@H]3C45CCN4CC=C[C@](CC)([C@H]45)[C@@H](OC(C)=O)[C@]3(O)C(=O)OC)C2)C1 (stereo not given in full) | 18.7 µM (active) | –
CC(C)C(=O)Oc1ccc(CO)cc1[C@H](CCN(C(C)C)C(C)C)c1ccccc1 | – | 109
CC#CCn1c(N2CCC[C@@H](N)C2)nc2c1c(=O)n(Cc1nc(C)c3ccccc3n1)c(=O)n2C | 20.9 µM (active) | –
COC[C@@H](c1ccc(C(F)(F)F)cc1)N1CCN(C2(C)CCN(C(=O)c3c(C)ncnc3C)CC2)C[C@H]1C | 2.35 µM (active) | –
CNC(=O)c1ccccc1Sc1ccc2c(C=Cc3ccccn3)n[nH]c2c1 | 16.6 µM (active) | –
O=C(NCc1ccncc1)C12C[C@H]3C[C@@H](C1)CC(c1ccc(Cl)cc1)(C3)C2 | 13.2 µM (active) | –
COc1ccc(-n2c(C)c([N+](=O)[O-])c3ccc(O)cc32)cc1 | 0.833 µM (active) | –
Cc1c(O)cccc1C(=O)N[C@@H](CSc1ccccc1)[C@H](O)CN1C[C@H]2CCCC[C@@H]2C[C@@H]1C(=O)NC(C)(C)C | 20.9 µM (active) | –

SMILES | Potency | viability (% of control) [%]
NS(=O)(=O)c1cccc2c1C(=O)c1cccc(O)c1C2=O | 10.5 µM (active) | –
CC(=Cc1ccccc1)C=C1SC(=S)N(CC(=O)O)C1=O | – | 123
Cc1nnc(C(C)C)n1C1C[C@H]2CC[C@@H](C1)N2CC[C@H](NC(=O)C1CCC(F)(F)CC1)c1ccccc1 (stereo not given in full) | 1.05 µM (active) | –
CC(=O)Nc1ccc([C@H](C)C(=O)Nc2ncc(C(C)C)s2)cc1 | 0.418 µM (active) | –
COc1cc2nc(-c3ccc(N4CCN(C)CC4)cc3)nc(NCCN3CCOCC3)c2cc1OC | 0.0187 µM (active) | –
C=C1C(=O)[C@@]23C(CC[C@@H]1[C@H]2O)[C@@]12CO[C@]3(O)[C@@H](O)[C@@H]1C(C)(C)CC[C@@H]2O (stereo not given in full) | 1.87 µM (active) | –
C[C@H](NC(=O)c1sccc1OCc1ccc(Cl)cc1)c1ccccc1 | 18.7 µM (active) | –
O=C(O)C(O)Cc1ccc(O)c(O)c1 (stereo not given) | 16.6 µM (active) | –
Nc1ncnc2c1nc(Cl)n2[C@@H]1O[C@H](CO)[C@@H](O)[C@@H]1O | 4.18 µM (active) | –
O=C1C(Cl)=C(NCCN2CCOCC2)C(=O)c2ncccc21 | 3.32 µM (active) | –
O=c1cc(-c2cccc3c2Sc2ccccc2S3)oc(N2CCOCC2)c1 | 18.7 µM (active) | –
O=c1c(-c2ccc(O)cc2)coc2cc(O)ccc12 | 13.2 µM (active) | –
O=C1Nc2ccc(Cl)cc2C(C#CC2CC2)(C(F)(F)F)O1 (stereo not given) | 20.9 µM (active) | –
CCC(CC)[C@H](NC(C)=O)[C@@H]1[C@H](O)[C@@H](C(=O)O)C[C@@H]1N=C(N)N | – | 123
COc1cc2c(cc1OC)CN(CCc1ccc(NC(=O)c3cc(OC)c(OC)cc3NC(=O)c3cnc4ccccc4c3)cc1)CC2 | 2.64 µM (active) | –
CC=CCC=CCCC(=O)[C@H]1O[C@@H]1C(N)=O | 20.9 µM (active) | –
O=C(Nc1cc(Cl)cc2c1[nH]c1cnccc12)c1cccnc1 | 11.8 µM (active) | –
C[C@]12CC[C@@H]3c4ccc(O)cc4C[C@@H](CCCCCCCCCS(=O)CCCC(F)(F)C(F)(F)F)[C@H]3[C@H]1CC[C@H]2O (stereo not given in full) | 2.96 µM (active) | –
CN1C[C@H]2c3ccccc3Oc3ccc(Cl)cc3[C@@H]2C1 | – | 109
CC1(C)CCC(CN2CCN(c3ccc(C(=O)NS(=O)(=O)c4ccc(NCC5CCOCC5)c([N+](=O)[O-])c4)c(Oc4cnc5[nH]ccc5c4)c3)CC2)=C(c2ccc(Cl)cc2)C1 | 23.5 µM (active) | –
